About 83,000 compounds went through this panel and 20% of them were active in at least one assay; those are over-represented in the sample as a whole.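 Negative percent growth values reflect cell death: -40 means 40% of the cells present at the start died, and -100 means all died.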 A number with no mark means an inactive call. Activity calls are given as the source filed them. Rule for the calls: active = growth percent below 10; inactive = the rest.
Columns and labels:
Experiment in all cases: NCI-60 one-dose screen, 48 h (100 = growth as untreated, 0 = no growth, -100 = all killed)
Conditions in all cases: 10 µM unless noted
NCI-H23 lung = system: NCI-H23 lung
NCI-H226 lung = system: NCI-H226 lung
NCI-H322M lung = system: NCI-H322M lung
HOP-62 NSCLC = system: HOP-62 NSCLC
NCI-H460 lung = system: NCI-H460 lung
NCI-H522 lung = system: NCI-H522 lung
A549/ATCC NSCLC = system: A549/ATCC NSCLC
786-0 renal = system: 786-0 renal
COLO 205 colon = system: COLO 205 colon
DU-145 prostate = system: DU-145 prostate
K-562 leukemia = system: K-562 leukemia
MDA-MB-231 breast = system: MDA-MB-231 breast
RXF 393 renal = system: RXF 393 renal
SF-268 CNS = system: SF-268 CNS
SF-295 CNS = system: SF-295 CNS
SF-539 CNS = system: SF-539 CNS
M14 melanoma = system: M14 melanoma
HOP-92 NSCLC = system: HOP-92 NSCLC
MALME-3M melanoma = system: MALME-3M melanoma
UACC-257 melanoma = system: UACC-257 melanoma

SMILES	growth (NCI-H23 lung)	growth (NCI-H226 lung)	growth (NCI-H322M lung)	growth (HOP-62 NSCLC)	growth (NCI-H460 lung)	growth (NCI-H522 lung)	growth (A549/ATCC NSCLC)	growth (786-0 renal)	growth (COLO 205 colon)	growth (DU-145 prostate)	growth (K-562 leukemia)	growth (MDA-MB-231 breast)	growth (RXF 393 renal)	growth (SF-268 CNS)	growth (SF-295 CNS)	growth (SF-539 CNS)	growth (M14 melanoma)	growth (HOP-92 NSCLC)	growth (MALME-3M melanoma)	growth (UACC-257 melanoma)
Fc1ccc(NCc2cn(-c3ccccc3)nc2-c2ccc(OCc3ccccc3)cc2)cc1Cl	82%	102%	105%	76.6%	110%	58.5%	83.3%	88.7%	100%	107%	89.8%	72.7%	112%	92.2%	87%	93.3%	88.1%	–	–	–
O=[N+]([O-])c1cc(Br)cc2c1[nH]c1ccc(Br)cc12	58%	53.9%	58%	–	73.5%	63.5%	52.3%	44.3%	52.1%	77.1%	55.5%	58.4%	43.6%	73.4%	49.9%	84.6%	70.5%	44.2%	66.3%	88.7%
NC1(C(=O)N[C@@H](CCO)c2ccc(Cl)cc2)CCN(c2ncnc3[nH]ccc23)CC1	53%	17.3%	55%	–	24.6%	44.2%	56.6%	1.31% (active)	32.1%	57.2%	76.9%	73.5%	-42.3% (active)	60.9%	-3.48% (active)	-54.4% (active)	46.3%	-13.2% (active)	9.74% (active)	31.7%
COc1ccc(Cc2cc(-c3ccccc3C)n[nH]c2=O)cc1	98.6%	87.3%	129%	–	105%	105%	99.9%	105%	100%	93.2%	110%	84.6%	99.2%	85%	116%	97.8%	115%	22.7%	154%	119%
CC(C)n1c(NCCc2ccc(O)c(O)c2)nc2c1c(=O)n(C)c(=O)n2C	87.2%	90.1%	95.1%	–	100%	85.2%	92.8%	90.4%	103%	102%	97.1%	92.2%	–	94.2%	106%	104%	98.8%	83.7%	97.9%	–
O=C1C=CC2(NN=C(c3ccccc3)N2c2cccc(Cl)c2)C(Cl)=C1 (centres undefined)	85.9%	86.5%	82.6%	–	91.8%	36.6%	80.1%	98%	103%	103%	28.6%	61.6%	92.4%	74.9%	76.7%	96.8%	84.7%	84.5%	107%	78.4%
COC(=O)N[C@@H](C)CNc1nccc(-c2cn(C(C)C)nc2-c2cc(Cl)cc(NS(C)(=O)=O)c2F)n1	59.2%	94.9%	78.7%	–	91.2%	44.2%	53.4%	48.6%	4.94% (active)	79.6%	69.4%	61%	42.7%	82.2%	103%	91.2%	3.81% (active)	49.7%	1.63% (active)	-25.8% (active)
CC(=O)OCCC/C(=C\c1ccc2ccccc2c1)[N+](=O)[O-]	-42.3% (active)	-23% (active)	83.2%	-27.5% (active)	64.3%	-80.3% (active)	-72.3% (active)	-93.4% (active)	-77.9% (active)	-93.6% (active)	–	-58.8% (active)	–	-74.2% (active)	18%	-99% (active)	-70.9% (active)	–	-53.5% (active)	–
Cc1cc2c3c(cccc3c1)C(=O)c1ccccc1-2	81%	96.6%	82.3%	99.3%	102%	95%	104%	104%	93.4%	98.9%	98.8%	92.6%	–	92%	103%	97.2%	92.6%	–	90.8%	–
O=C(CNc1nc2ccccc2s1)Nc1ccc(-c2nc3ccccc3s2)cc1	88.9%	92.4%	92.3%	–	99.8%	91.2%	100%	102%	112%	106%	95.1%	99.2%	112%	92.1%	107%	107%	115%	99.8%	98.1%	102%
COc1cnc2c(c1)C(=O)c1c-2n(CCCN2CCOCC2)c(=O)c2cc(Cl)ccc12	20.6%	20.6%	31.3%	4.59% (active)	3.15% (active)	24.3%	34.9%	-0.608% (active)	9.49% (active)	17.8%	27.5%	64.1%	1.67% (active)	29.1%	8.59% (active)	6.36% (active)	11.9%	–	–	–
Cn1ccnc1C(=O)/C=C/c1ccc(CC(=O)Nc2ccc(S(F)(F)(F)(F)F)cc2)cc1	-12.7% (active)	-15.3% (active)	-5.16% (active)	–	-37.9% (active)	-51.1% (active)	-33.7% (active)	-82.7% (active)	-55.2% (active)	8.82% (active)	0.513% (active)	-2.8% (active)	-70.6% (active)	7.07% (active)	-6.63% (active)	-84.7% (active)	-27.4% (active)	5.09% (active)	51.4%	54.6%
CC(C)[C@@H]1CC[C@]2(CO2)[C@@H]2C(=O)OCC(C(=O)O)=C[C@H]21	-18.4% (active)	25.5%	8.82% (active)	5.26% (active)	7.86% (active)	-45.8% (active)	15.5%	11.6%	1.78% (active)	7.04% (active)	7.2% (active)	9.95% (active)	–	1.21% (active)	22.2%	6.83% (active)	-48.5% (active)	–	-3.58% (active)	–
Cc1ccsc1C(NC(=O)c1ccccc1)c1cc(Cl)c2cccnc2c1O (centres undefined)	28.1%	38.5%	32%	–	7.44% (active)	9.39% (active)	14.3%	18.2%	11.7%	41.2%	10.4%	37.8%	–	31.6%	1.35% (active)	18.7%	12.3%	35%	47.4%	–
COc1ccc2c(CCCc3ccc(Cl)cc3Cl)c3[n+](cc2c1OC)CCc1cc2c(cc1-3)OCO2	-12.2% (active)	14.6%	35.9%	–	4.66% (active)	-12.4% (active)	11.9%	16.5%	-59.6% (active)	17.9%	6.33% (active)	-10% (active)	–	12.9%	-19.3% (active)	-46.3% (active)	-24.5% (active)	0.488% (active)	-28.7% (active)	–
COc1cc2c(cc1OCCCCCCN1CCN(c3ncnc4ccccc34)CC1)N=CC1CCCN1C2=O (centres undefined)	-26.1% (active)	-54.9% (active)	-2.96% (active)	–	3.48% (active)	-55.2% (active)	1.08% (active)	-10.3% (active)	-57.1% (active)	4.65% (active)	-15.9% (active)	-29.1% (active)	–	-2.27% (active)	-45.5% (active)	-56.3% (active)	-85.5% (active)	-21.7% (active)	-65.9% (active)	–
C=CC(=O)Nc1cc2c(Nc3ccc(F)c(Cl)c3)ncnc2cc1C#CC(C)(C)N1CCN(C)CC1	-88.9% (active)	-97.4% (active)	-86% (active)	–	-77% (active)	-73.7% (active)	-82% (active)	-96.3% (active)	-71.7% (active)	-98.9% (active)	-30.7% (active)	-90.1% (active)	-98.6% (active)	-94.3% (active)	-97.4% (active)	-100% (active)	-90% (active)	-91.3% (active)	-85.3% (active)	-86.2% (active)
